Experimental data published in the supplement of paper PMC6555819.

Key:
Test in all cases: PBM binding z-score (relative to random genomic background probes); higher = stronger binding; sequences stand for … in GC…GCGATTGACAGCGTAGAATGAAGG
[1] = tested on: FXR:RXRa (NR concentration 270 nM, RXRa partner concentration 90 nM)
In short: (§1)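 Random background probes are the reference for binding z-scores. These scores derive from regression-normalized fluorescence on custom Agilent 4×180K protein-binding microarrays incubated 1 h with ligand-free nuclear receptor dimers. Binding was detected with antibodies against each partner (one per run).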

[2] = tested on: LXRa:RXRa (NR concentration 270 nM, RXRa partner concentration 90 nM)
In short: as §1

[3] = tested on: LXRa homodimer (NR concentration 270 nM)
In short: as §1

[4] = tested on: LXRb:RXRa (NR concentration 270 nM, RXRa partner concentration 90 nM)
In short: as §1

[5] = tested on: LXRb homodimer (NR concentration 270 nM)
In short: as §1

[6] = tested on: PPARa:RXRa (NR concentration 270 nM, RXRa partner concentration 90 nM)
In short: as §1

[7] = tested on: PPARg:RXRa (NR concentration 180 nM, RXRa partner concentration 90 nM)
In short: as §1

[8] = tested on: PPARg:RXRa 270nM:90nM, anti-RXR (NR concentration 270 nM, RXRa partner concentration 90 nM)
In short: as §1

[9] = tested on: PPARg:RXRa 30nM:10nM, anti-RXR (NR concentration 30 nM, RXRa partner concentration 10 nM)
In short: as §1

[10] = tested on: PPARg:RXRa 90nM:30nM, anti-RXR (NR concentration 90 nM, RXRa partner concentration 30 nM)
In short: as §1

Row | Sequence | PBM binding z-score [1] | PBM binding z-score [2] | PBM binding z-score [3] | PBM binding z-score [4] | PBM binding z-score [5] | PBM binding z-score [6] | PBM binding z-score [7] | PBM binding z-score [8] | PBM binding z-score [9] | PBM binding z-score [10]
1 | AGAAGGAGGGCAATGAGTTGATAGCACGGGTGGC | 0.307 | 0.255 | 0.19 | 0.452 | 0.521 | 1.2 | 1.33 | 0.786 | -0.173 | 0.451
2 | AGAATTAGGTTAAGATCAGGGAAACAGAATACAT | 0.832 | 0.821 | 0.412 | 0.748 | 0.359 | 2.94 | 3.33 | 2.93 | 1.28 | 2.24
3 | CCTACTGGGCCCAGGTCATTGATCAGTCAAAGCA | 1.37 | 1.52 | 0.696 | 1.88 | -0.506 | 2.17 | 0.602 | 1.4 | 0.0346 | 0.505
4 | ATCTCTAGGTACCAAGTTCAGTGAAAGAGAGGAC | 0.701 | 0.609 | 0.346 | 0.651 | 0.845 | 0.892 | 0.678 | 1.23 | 0.604 | 1.03
5 | ATCTCTAGGTAAAGATTGTTCAGTGAATGCAAAT | 0.226 | 0.124 | 0.091 | 0.234 | 0.621 | 0.0998 | 0.137 | 0.495 | 0.342 | 0.381
6 | CGTCAAAGTTCAAGGGAACGTAACAGAAAGCAGC | 6.3 | 5.44 | 2.42 | 3.12 | 0.895 | 4.42 | 3.85 | 4.64 | 1.76 | 3.48
7 | CCAGGCAGGTGAGAAGGTAACTCAGCCTCGATTA | -0.311 | -0.32 | -0.49 | -0.277 | -0.875 | 0.473 | 0.238 | 0.813 | -0.448 | 0.0901
8 | CCTACTGGGCCATGCAGAGGTCATTGATCATATG | 2.63 | 3.58 | 4.68 | 3.51 | -0.363 | 3.84 | 2.51 | 3.33 | 1.11 | 2.41
9 | TCTTGTAGATCAACCAGGTTAAGAAAGCCTGAGT | 0.429 | 0.506 | -0.188 | 0.429 | -0.277 | 0.901 | -0.376 | 1.51 | 2.7 | 2.07
10 | GCAGACAGGTGAAACGGAGGTAACTCAGGGTGGC | -0.223 | 0.247 | -0.497 | -0.0336 | -0.922 | 0.977 | 0.646 | 0.393 | -0.282 | 0.0488
11 | GCTAGCAGGCCATTTGGATCACTCAATGACGGGC | -0.129 | -0.387 | -0.841 | -0.881 | -0.721 | -0.45 | 0.511 | -0.386 | -0.566 | -0.739
12 | CATATAGGGTCAGCTAGGCCAGAGTAGGGACGGC | 4.43 | 3.32 | -0.142 | 2.24 | 0.223 | 4.44 | 3.29 | 3.31 | 0.812 | 2.26
13 | TATACAGGGTCAAAGCCCAGAGTACGAATGTCGA | 7.38 | 5.88 | 2.47 | 4.7 | 2.15 | 5.93 | 6.29 | 5.96 | 2.69 | 4.51
14 | CGTCCAAAGTCATAGGAGGTCAGTGAAGACAGAT | 2.25 | 4.11 | 1.4 | 2.44 | 0.026 | 2.82 | 0.638 | 0.912 | -0.0337 | 0.296
15 | CGTCAAAGTCCAACTAAGGTAACGTAAAGCACGC | 0.904 | 0.0247 | 0.14 | -0.00355 | 0.104 | 0.088 | 0.536 | -0.0783 | -0.0174 | 0.18
16 | TCTAGCAGGCCAGAGGGTCAATCAAGAGGTACGG | 1.44 | 1.33 | -0.494 | 1.43 | -1.31 | 2.66 | 1.61 | 3.01 | 2.27 | 2.91
17 | ACTTACGGGTCAACGAGGTTATAGCACGCGTATA | 6.51 | 5.39 | 0.989 | 4.36 | 0.794 | 5.52 | 5.71 | 5.48 | 2.87 | 4.14
18 | ATATGTAGGTTAGCTGGGGTGATTCAGACTAGGC | 2.08 | 0.979 | 0.289 | 1.32 | 0.553 | 2.85 | 3.26 | 2.89 | 0.853 | 1.94
19 | TCTATTAGTTGAAGGGCAACCCACGAGTCCGTTT | 0.7 | 1.04 | 0.728 | 1.18 | 0.631 | 1.08 | 0.343 | 2.04 | 3.83 | 2.89
20 | TAGCCTAGGTCCTGGGCCAGTATACCACGCGAAC | -0.638 | -1.08 | -0.796 | -0.85 | -1.45 | -0.439 | -0.0172 | -0.469 | -1.04 | -0.662
21 | ATCTCTAGGGAACAAGTTCAGTGAAAGAGAGGAC | 0.199 | 0.374 | 0.318 | 0.32 | 0.577 | 0.667 | 0.723 | 1.08 | 0.126 | 0.728
22 | AGAATGCGGTTACCAAAGATCAGGGAAACGCTTG | -0.546 | 1.96 | -0.607 | -0.204 | -0.992 | 0.0564 | 0.562 | 0.104 | -0.151 | -0.17
23 | ATCTCTAGGCAAAGATAGTTCAGTGAATGCAAAT | -0.415 | 0.271 | 0.124 | -0.207 | 0.263 | -0.233 | 0.154 | -0.151 | -0.0446 | -0.153
24 | ATATGTAGGTTAACGGTCATTCAGGTTGGTTCGC | 2.12 | 2.46 | 2.98 | 2.2 | 1.2 | 5.22 | 9.32 | 8.6 | 7.82 | 9.3
